# In the library only some 2.2% were active in any assay of this set; here they are far more common.
# IL2 activator: activates IL-2 in a cell-based reporter assay; IL-2 activation reporter assay, cell-based qHTS; stimulated with anti-CD3/CD4/CD28 beads; in transgenic mouse T cells; activation, % (series mostly up to about 46 µM); 360,000 tested, 0.065% active; AID 652025; in the data active = activation above about 50%; inconclusive = mostly about 30% to 49%; also: 0% is about no effect
#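 EGFP and DsRed fluorescence is measured by plate cytometry in unstimulated transgenic mouse T cells exposed to compound for 60 minutes, then stimulated 18 hours at 37 degrees C with anti-CD3/anti-CD4 beads plus anti-CD28.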
# Giardia killer: kills Giardia lamblia; 340,000 tested, 0.15% active; activity change, % at 7.66 µM, hits read low; Giardia lamblia trophozoite viability; AID 540267; in the data active = activity change below about -80%; inconclusive = between about -30% and that limit;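 also: parasites exposed to compound for two days anaerobically before the ATP read; % is scaled to controls: 0 for no effect and ±100 for the full control effect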
#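 Compounds were tested on trophozoites seeded at 100 cells/well and held 48 hrs at 37 deg C anaerobically. An ATP-based luminescent kit measured the remaining live cells.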
# rTrxR1 inhibitor: inhibitors of rat thioredoxin reductase 1. O89049. recombinant rTrxR1, NADPH fluorescence consumption, selenite substrate. Potency, µM (titrated, usually from 114 µM), inactives show at the top dose activity change, negative = inhibition, most hits filed as inhibitors. 390,000 tested, 1% active; also: potency is read from the fitted curve at half-maximal effect; % is scaled to controls: 0 for no effect and ±100 for the full control effect; nearly all actives have a fitted effect of over 65% in size
# Target sequence (O89049 whole entry, looked up): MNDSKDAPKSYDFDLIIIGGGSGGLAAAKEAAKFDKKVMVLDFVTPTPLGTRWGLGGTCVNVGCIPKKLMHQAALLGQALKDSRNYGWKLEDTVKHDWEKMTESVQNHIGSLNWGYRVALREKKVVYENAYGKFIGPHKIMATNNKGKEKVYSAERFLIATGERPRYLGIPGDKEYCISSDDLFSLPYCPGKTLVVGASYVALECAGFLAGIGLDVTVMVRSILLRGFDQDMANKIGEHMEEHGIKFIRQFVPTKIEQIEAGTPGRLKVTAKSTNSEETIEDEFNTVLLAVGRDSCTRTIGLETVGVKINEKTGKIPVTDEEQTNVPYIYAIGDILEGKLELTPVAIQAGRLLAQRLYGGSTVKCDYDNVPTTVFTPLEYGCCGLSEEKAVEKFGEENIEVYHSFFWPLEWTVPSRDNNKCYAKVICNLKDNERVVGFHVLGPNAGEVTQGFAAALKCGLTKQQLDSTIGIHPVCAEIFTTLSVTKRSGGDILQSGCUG
#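 Rat TrxR1 (90 nM in the dispensed reagent) was pre-reduced with 400 uM NADPH for 5 min at room temperature, then incubated with compound for 15 min. After 400 uM selenite was added, NADPH fluorescence (Ex 340/Em 450 nm) was followed for 8 min.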
# BRCA1 expr up: increases BRCA1 expression | MCF7-BRCA1-FFLuc reporter, luminescence, 48 h; response scale: scaled: vehicle 0%, 10 µM genistein 100% | Potency, µM (top dose mostly 46.1 µM), for the others: at the highest dose activation, usual class: activators | 380,000 tested, 1.1% active; also: potency is read from the fitted curve at half-maximal effect; nearly all actives have a fitted effect of over 80% in size
#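 Quantitative HTS in MCF7 cells stably reporting BRCA1 expression via firefly luciferase. Compound treatment lasts 48 h at 37 °C in phenol-red free MEM. Activation is expressed relative to genistein at 10 microM and DMSO.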
# TrxR1 substrate: substrates of rat thioredoxin reductase 1; purified TrxR1 substrate turnover, NADPH consumption readout; Potency, µM (top dose mostly 114 µM), without a hit: at the highest dose activity change, negative = substrate turnover; 390,000 tested, 0.01% active; also: potency is read from the fitted curve at half-maximal effect; % is scaled to controls: 0 for no effect and ±100 for the full control effect; nearly all actives have a fitted effect of over 50% in size
#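 Rat TrxR1, dispensed at 90 nM, was prereduced with 400 uM NADPH (final) for 5 min at ~22 deg C, then incubated with compound 15 min before 400 uM selenite. A first-read NADPH fluorescence drop versus no-compound background flagged substrates.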
# IDH1 R132H inh: inhibitors of human mutant IDH1 R132H. O75874. IDH1-R132H enzyme, NADPH consumption, diaphorase/resazurin fluorescence. Potency, µM (top dose mostly 76.6 µM), for the others: at the top dose activity change, negative = inhibition, actives largely listed as inhibitors. 390,000 tested, 0.093% active. AID 602179; also: potency is read from the fitted curve at half-maximal effect; % is scaled to controls: 0 for no effect and ±100 for the full control effect; nearly all actives have a fitted effect of over 65% in size
#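 IDH1-R132H (0.5 ug/mL dispensed) in pH 7.5 Tris buffer was preincubated 30 min with compound, then given a substrate mix of 0.016 mM NADPH and 2 mM alpha-KG for 80 min at room temperature; remaining NADPH was read by diaphorase/resazurin fluorescence.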
# Starred values were filed as active, the others as inactive; ? = inconclusive; . = no result shown; ! = repeats disagree; [ ] = another dose, or the depositor's remark. Unless noted, calls follow the shape of the dose curve; as a rule, active = well fitted curve in the direction sought with a large enough effect; inconclusive = small, poorly fitted or top-dose-only effect, or another doubt; inactive = no such curve, though single readings can be large; an effect the other way counts as inactive or inconclusive.
SMILES,IL2 activator,Giardia killer,rTrxR1 inhibitor,BRCA1 expr up,TrxR1 substrate,IDH1 R132H inh
O=C(COc1ccccc1C(=O)Nc1cccnc1)Nc1ccc(Br)cc1,.,.,16.4%,-17.1%,-0.3%,.
CCCCCCC[n+]1ccc(/C=C/c2c[nH]c3ccccc23)c2ccccc21,.,.,?,.,0.7%,.
CC(=O)c1cccc(OCc2cc(C(=O)N3C[C@@H](C)O[C@@H](C)C3)no2)c1,-1.6,16.9,10µM*,?,5.9%,-6.3%
O=C(O)c1ccccc1NC(c1ccccc1)c1ccc2cccnc2c1O (configuration not stated),-3.8,-7.3,?,-84.7%,9.9%[11.4 µM],2.3%
O=C(COC(=O)/C=C/c1cccs1)Nc1nc(-c2cccc(Br)c2)cs1,3.6,-25.7,9.5%,0.0%,1.8%,-6.6%
O=C(O)c1cc(NCc2cc(O)ccc2O)ccc1O,.,6.8,39.8µM*,0.0%,6.5%,.
Cc1cc2cc(CNC(=O)Nc3ccccc3)ccc2[nH]1,0.3,-7.6,-2.8%,11.2µM*,-5.7%,1.3%
COC(=O)CNc1c(-c2ccccn2)nc2ccc(Br)cn12,1.9,1.1,-18.1%,4.47µM*,-8.3%,7.9%
CC(=O)c1cccc(Nc2ncnc3ccc(Br)cc23)c1,-1.1,5.1,3.4%[57.1 µM],-48.9%,1.7%[57.1 µM],2.2%
N#CN=c1snc(-c2ccccc2Cl)n1-c1ccc(F)cc1,.,6.7,-4.9%,-66.3%,0.4%,.
CC(=O)c1cccc(OCc2cc(C(=O)N(C)CCC3CCOCC3)no2)c1,-2.8,1.1,8.91µM*,?,7.0%,5.7%
COc1cc(CNC2CCCC2)cc(Cl)c1OCc1ccccc1Cl,-4.3,7.8,89.1µM*,-72.6%,-5.0%,-2.0%
CCC1CN(C(=O)Nc2ccccc2C(F)(F)F)c2ccccc2S1 (configuration not stated),.,.,22.9%,.,6.4%,18.8%
O=C(Nc1ccc(Cl)cn1)Nc1ccc(Cl)cn1,-1.2,-0.8,29.4%,39.0%,6.1%,3.9%
O=C(OCc1cc(=O)n2ccsc2n1)c1ccc(O)cc1O,0.6,-3.6,21.6%,11.2µM*,-1.4%,-5.9%
Clc1cccc(C2Nc3cccc4cccc(c34)N2)c1,-1.9,-13.9,25.1µM*,-45.6%,0.4%,-5.6%
COc1ccc(/C=C/C(=O)Nc2cccc(S(=O)(=O)NC3=NCCCCC3)c2)cc1,0.3,-20.7,-14.7%,7.94µM*,-8.0%,3.9%
COC(=O)c1ccc(-n2c(CCC(=O)O)ccc2-c2ccc(C)cc2)cc1,-3.1,?,44.7µM*,18.9%,4.8%,-19.2%
CC(NC(=O)c1ccc([N+](=O)[O-])o1)C12CC3CC(CC(C3)C1)C2 (configuration not stated),0.1,-86.5*,-14.2%[57.1 µM],-66.7%,-7.6%[57.1 µM],-3.1%
C/C(=N/NC(=O)c1ccoc1C)c1ccc(NC(=O)C2CCCC2)cc1,-0.6,1.7,-10.2%,5.62µM*,-8.4%,10.0%
Cc1ccc(N2C(=O)C3C4C=CC(CNC(=S)Nc5ccc(Cl)cc5)(O4)C3C2=O)cc1 (configuration not stated),-4.9,-1.4,28.2µM*,-46.6%,-1.7%,-3.7%
O=C(CNC(=O)c1ccccc1)N/N=C/c1ccc([N+](=O)[O-])o1,0.6,?,-33.0%,-70.0%,-3.4%,1.8%
CC(/C=C\c1ccccc1)=C/C(=O)O,-0.7,6.8,3.1%[57.1 µM],-5.2%,4.9%[57.1 µM],1.8%
O=C(CCNC(=O)c1ccc(Cl)cc1)NCCC1=CCCCC1,1.6,-7.1,-0.6%,7.94µM*,-11.0%[57.1 µM],0.0%
c1ccc(CCc2nc(-c3ccccc3)no2)cc1,-1.5,-21.5,24.2%[57.1 µM],12.6µM*,8.7%,9.7%
SMILES,IL2 activator,Giardia killer,rTrxR1 inhibitor,BRCA1 expr up,TrxR1 substrate,IDH1 R132H inh
COc1ccccc1NC(C)C(=O)c1c[nH]c2ccccc12 (configuration not stated),.,.,-0.9%,12.6µM*,-5.0%,.
Cc1cc(C)c(NC(=O)CCN2C(=O)c3ccccc3Sc3ncccc32)c(C)c1,.,.,-24.2%,.,5.1%,-3.5%
CCCCn1c(/C=C/c2ccco2)nc2ccccc21,0.1,1.5,50.1µM*,-49.4%,4.9%,7.4%
COc1ccccc1N1C(=O)C2C(c3ccccc3F)NN(C(=O)c3ccc(C)cc3)C2C1=O (configuration not stated),-3.4,6.7,50.1µM*,1.4%,-1.5%,-11.2%
COc1ccc(OCC(=O)NCCc2c[nH]c3ccccc23)cc1,1.2,-6.4,5.6%,-25.2%,-4.0%,12.8%
COc1ccc(CNC(=O)Cn2cccc2C(=O)c2ccccc2)cc1,-3.2,6.5,7.3%,11.2µM*,-5.0%,4.3%
O=C(CSc1ccccc1)N1CCc2c([nH]c3ccccc23)C1c1ccc(Cl)cc1 (configuration not stated),.,.,32.0%[57.1 µM],.,-1.0%[57.1 µM],0.0%
Cc1ccc(-c2nc3ncccc3n2O)cc1,0.8,-14.8,4.2%,-5.2%,-12.7%,-0.1%
Nc1ccc(C(=O)OCc2nc3cc4ccccc4cc3[nH]2)cc1,1.0,-8.8,12.3%,-0.2%,0.8%,15.8%
Cc1cccc(C(=O)NC(=S)Nc2ccc(S(=O)(=O)N3CCN(C)CC3)cc2)c1,0.7,-20.6,?,-20.6%,-3.5%,4.3%
O=C(C1COc2ccccc2O1)N1CCc2ccccc21 (configuration not stated),0.0,5.0,8.6%,11.2µM*,7.8%,0.5%
Cc1ccc(N(CC(O)COCc2ccco2)S(=O)(=O)c2ccc(C)cc2)cc1 (configuration not stated),-0.4,-5.7,7.08µM*,-5.7%,4.5%,5.5%
COc1ccccc1OCCn1nnc2ccccc21,0.4,0.9,9.9%[57.1 µM],?,7.5%[57.1 µM],20.5%
COC(=O)c1c(C)oc(C)c1S(=O)(=O)N(C)C1CCCCC1,-0.6,-2.3,15.8µM*,-1.9%,1.3%,0.1%
COc1ccc(Cc2nc3ccc(C(=O)NCC(C)(C)OC)cc3o2)cc1,0.6,-1.7,9.9%,10µM*,1.8%,-1.9%
CCN(CC)C(=O)Cc1c(OC)ccc2cc(Br)ccc12,0.8,-18.5,-5.8%,-12.4%,-5.4%,7.4%
CN(C)S(=O)(=O)c1ccc(C(=O)Nc2nnc(SCC(=O)NCC3CCCO3)s2)cc1 (configuration not stated),-4.0,-29.7,-13.7%,16.6%,-17.3%,2.9%
O=C(/C=C/c1ccc(Br)o1)NCc1ccccc1,-0.2,40.6,3.98µM*,7.1%,1.7%,0.4%
CN(C)CCN(C(=O)c1ccc(Br)s1)c1nc2cc3c(cc2s1)OCCO3,-0.1,6.7,-0.1%,81.3%,-1.2%,0.0%
COc1ccc(CNC(=O)COc2ccc(C)nc2[N+](=O)[O-])cc1,-2.3,-22.9,12.9%[57.1 µM],-5.6%,-8.4%,-2.9%
FC(F)Sc1ccc(Nc2ncnc3nc[nH]c23)cc1,-0.2,-4.1,28.7%,3.55µM*,8.1%,-0.8%

# Screening results (PubChem BioAssay)
